# Reference: PubChem BioAssay AID1159580 (chemical genetic matrix, 2015)
# The campaign covered roughly 5,500 compounds. About 2,000 (36%) were called active. Roughly 18% stayed inconclusive and do not appear here. Rule as the data show it: active = normalized growth mostly below about 0.91 (no sharp cut-off); inconclusive = no clear call, values can overlap the other calls; inactive = mostly above about 0.92. The list shows a part of the results.
# Experiment: chemical genetic growth profiling, strain panel (AID 1159580);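 also: tested at 20 µM; growth read once vehicle control cultures reached saturation at 30 °C; 1 = growth at the plate median or of vehicle wells; lower values mean less growth of the strain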
# Conditions: S. cerevisiae deletion strains, growth OD
smiles,measurement,setting,value
CC(C)(C)NCC(O)COc1cccc2[nH]c(=O)[nH]c12 (centres undefined),normalized growth,"locus YAL040C, strain CLN3, hits give low values",1.02 (inactive)
same,normalized growth,"locus YCL061C, strain MRC1 (second series), hits give low values",1.01 (inactive)
same,normalized growth,"locus YDR150W, strain NUM1, hits give low values",1 (inactive)
same,normalized growth,"locus YDR363W, strain ESC2, hits give low values",1.01 (inactive)
same,normalized growth,"locus YER002W, strain NOP16, hits give low values",1.02 (inactive)
same,normalized growth,"locus YJR075W, strain HOC1, hits give low values",1.01 (inactive)
same,normalized growth,"locus YMR263W, strain SAP30, hits give low values",1 (inactive)
same,normalized growth,"locus YNL175C, strain NOP13, hits give low values",1.03 (inactive)
same,normalized growth,"locus YNL197C, strain WHI3, hits give low values",1.02 (inactive)
same,normalized growth,"locus YNL224C, strain SQS1, hits give low values",0.991 (inactive)
same,normalized growth,"locus YNL322C, strain KRE1, hits give low values",1.03 (inactive)
same,normalized growth,"locus YOR083W, strain WHI5 (second series), hits give low values",0.988 (inactive)
same,normalized growth,"locus YPL241C, strain CIN2, hits give low values",1 (inactive)
N#C/C(=N/Nc1ccc(F)cc1)C(=O)c1ccccc1,normalized growth,"locus YAR019C, strain CDC15, hits give low values",0.853 (active)
same,normalized growth,"locus YBL105C, strain PKC1, hits give low values",0.855 (active)
same,normalized growth,"locus YBR135W, strain CKS1, hits give low values",0.842 (active)
same,normalized growth,"locus YBR136W, strain MEC1, hits give low values",0.844 (active)
same,normalized growth,"locus YBR160W, strain CDC28, hits give low values",0.862 (active)
same,normalized growth,"locus YDL017W, strain CDC7, hits give low values",0.858 (active)
same,normalized growth,"locus YDL028C, strain MPS1, hits give low values",0.859 (active)
same,normalized growth,"locus YDL101C, strain DUN1, hits give low values",0.903 (active)
same,normalized growth,"locus YDL108W, strain KIN28, hits give low values",0.859 (active)
same,normalized growth,"locus YDL132W, strain cdc53, hits give low values",0.906 (inactive)
same,normalized growth,"locus YDL214C, strain PRR2, hits give low values",0.913 (inactive)
same,normalized growth,"locus YDR052C, strain DBF4, hits give low values",0.84 (active)
same,normalized growth,"locus YDR054C, strain cdc34, hits give low values",0.853 (active)
same,normalized growth,"locus YDR226W, strain ADK1, hits give low values",0.832 (active)
same,normalized growth,"locus YDR477W, strain SNF1, hits give low values",0.756 (inactive)
same,normalized growth,"locus YER123W, strain YCK3, hits give low values",0.794 (inactive)
same,normalized growth,"locus YER133W, strain GLC7, hits give low values",0.885 (inactive)
same,normalized growth,"locus YFL009W, strain cdc4, hits give low values",0.842 (active)
same,normalized growth,"locus YFL029C, strain CAK1, hits give low values",0.841 (active)
same,normalized growth,"locus YFR003C, strain YPI1, hits give low values",0.854 (active)
same,normalized growth,"locus YFR019W, strain FAB1, hits give low values",0.913 (inactive)
same,normalized growth,"locus YFR028C, strain CDC14, hits give low values",0.855 (active)
same,normalized growth,"locus YGR040W, strain KSS1, hits give low values",0.693 (inactive)
same,normalized growth,"locus YGR052W, strain FMP48, hits give low values",0.98 (inactive)
same,normalized growth,"locus YGR092W, strain DBF2, hits give low values",0.769 (inactive)
same,normalized growth,"locus YHR030C, strain SLT2, hits give low values",0.704 (active)
same,normalized growth,"locus YHR079C, strain IRE1, hits give low values",0.826 (inactive)
same,normalized growth,"locus YHR082C, strain KSP1, hits give low values",0.762 (inactive)
same,normalized growth,"locus YHR205W, strain SCH9, hits give low values",0.799 (inactive)
same,normalized growth,"locus YIL147C, strain SLN1, hits give low values",0.842 (active)
same,normalized growth,"locus YJL095W, strain BCK1, hits give low values",0.731 (inactive)
same,normalized growth,"locus YJL128C, strain PBS2, hits give low values",0.942 (inactive)
same,normalized growth,"locus YJL157C, strain FAR1, hits give low values",0.907 (inactive)
same,normalized growth,"locus YJR016C, strain ILV3, hits give low values",0.84 (active)
same,normalized growth,"locus YJR066W, strain TOR1 (second series), hits give low values",0.836 (inactive)
same,normalized growth,"locus YJR066W, strain TOR1, hits give low values",0.654 (inactive)
same,normalized growth,"locus YKL048C, strain ELM1, hits give low values",0.895 (inactive)
same,normalized growth,"locus YKL067W, strain YNK1, hits give low values",0.872 (inactive)
same,normalized growth,"locus YKL101W, strain HSL1, hits give low values",0.839 (inactive)
same,normalized growth,"locus YKL193C, strain SDS22, hits give low values",0.873 (active)
same,normalized growth,"locus YKL203C, strain TOR2, hits give low values",0.883 (inactive)
same,normalized growth,"locus YLR113W, strain HOG1, hits give low values",0.804 (active)
same,normalized growth,"locus YLR133W, strain CKI1, hits give low values",0.815 (inactive)
same,normalized growth,"locus YLR403W, strain SFP1, hits give low values",0.721 (inactive)
same,normalized growth,"locus YML070W, strain DAK1, hits give low values",0.854 (inactive)
same,normalized growth,"locus YMR001C, strain CDC5, hits give low values",0.841 (active)
same,normalized growth,"locus YMR205C, strain PFK2 (second series), hits give low values",0.821 (inactive)
same,normalized growth,"locus YMR277W, strain FCP1, hits give low values",0.85 (active)
same,normalized growth,"locus YNL006W, strain LST8, hits give low values",0.853 (active)
same,normalized growth,"locus YNL020C, strain ARK1, hits give low values",0.819 (inactive)
same,normalized growth,"locus YNL161W, strain CBK1, hits give low values",0.863 (active)
same,normalized growth,"locus YNL183C, strain NPR1, hits give low values",0.657 (inactive)
same,normalized growth,"locus YNL207W, strain RIO2, hits give low values",0.83 (active)
same,normalized growth,"locus YNL222W, strain SSU72, hits give low values",0.87 (active)
same,normalized growth,"locus YNL307C, strain MCK1 (second series), hits give low values",0.795 (inactive)
same,normalized growth,"locus YOL078W, strain AVO1, hits give low values",0.852 (active)
same,normalized growth,"locus YOL136C, strain PFK27, hits give low values",0.885 (inactive)
same,normalized growth,"locus YOR061W, strain CKA2, hits give low values",0.849 (inactive)
same,normalized growth,"locus YOR119C, strain RIO1, hits give low values",0.783 (inactive)
same,normalized growth,"locus YOR231W, strain MKK1, hits give low values",0.736 (inactive)
same,normalized growth,"locus YOR329C, strain SCD5, hits give low values",0.868 (active)
same,normalized growth,"locus YPL031C, strain PHO85, hits give low values",0.701 (inactive)
same,normalized growth,"locus YPL153C, strain RAD53, hits give low values",0.757 (inactive)
same,normalized growth,"locus YPL204W, strain HRR25, hits give low values",0.653 (active)
same,normalized growth,"locus YPL209C, strain IPL1, hits give low values",0.876 (active)
same,normalized growth,"locus YPL256C, strain CLN2, hits give low values",0.747 (active)
same,normalized growth,"locus YPR025C, strain CCL1, hits give low values",0.863 (active)
same,normalized growth,"locus YPR106W, strain ISR1, hits give low values",0.886 (active)
same,normalized growth,"locus YPR111W, strain DBF20, hits give low values",0.862 (active)
same,normalized growth,"strain NNK1, hits give low values",0.883 (active)
same,normalized growth,"strain TSCII, hits give low values",0.844 (active)
